The results in this text go back to the supplement of paper PMC6555819.

The experiment relates to RARb homodimer (NR concentration 270 nM). As to the kind of experiment: PBM binding z-score (relative to random genomic background probes); higher = stronger binding; sequences stand for … in GC…GCGATTGACAGCGTAGAATGAAGG
A digest of the protocol: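 Ligand-free nuclear receptor dimers were bound for 1 h to custom Agilent 4×180K protein-binding microarrays. Detection used antibodies against each partner (one per run). Binding z-scores rest on regression-normalized fluorescence, with random background probes as the reference.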
Regarding ATCTCTAGGTAAAGTCCAGTGAAAGATCGATAGA, the PBM binding z-score was 0.254.
In turn, AGAACGAGGGCAATGAGTTGATAGGACGGGTGGC displayed a PBM binding z-score of 1.01.
To ATGTCTAGGTAAAAGTTCAGTGAATCCCGAGGAT belongs 2.32; to ATACCAAGGGGATCGTGAGGTCGTTGATACTAAC, 1.03; to GCGACTGGGGCAAAGCAGGTTACCGTAAGGTTGG, 1.14.
To ATAGCAAGGTGATCGTGAGGTCGTTGATACTAAC belongs 1.29; to TCATATAGGTAAAAGGTGAAAGTCGGTGTGGTAA, 2.06; to AGAATGAGGTTATGCGTAGATCAGGGAAGAAAGT, 0.687.
To CGTACGAGGGCATGAGTTGATAGCAAATGCCGAT belongs 0.825; to TCTTGTAGATCAAGCAGGTTAAGCAAGCCTGAGT, 0.0597.
AATACAGGCTCACTAGGCCAGAGTAGGTACGAAT showed a PBM binding z-score of -0.345.
To GGAACGAGGGCCAAGTTGATAGCATCTGTCGACG belongs -0.0615; to CCTAGTTGGTCAGGAGGACACACACCGGATATGA, 1.58; to GCTTACGGGTCAAAGGTTATAGCTTGAATAGAAT, 3.13.
For TATACAGGGTCAAAGGCCCGAGTACGAATGTCGA, the PBM binding z-score is 2.83.
With TCTATAAGTTGAAGGGCAACCGACGAGTCCGTTT, the PBM binding z-score turned out to be 1.49.
To CCAGACAGGTGAGCAGGTAACTCAGCCTCGATTA belongs 0.399.
Sequence ACTAGCAGGCCAATTTTGGGTCACTCAAACAAAG came in with a PBM binding z-score of 2.11.
With CGTCCAAGTTCAAGGTCAGTGAAAGAGACTCGAA the figure was 4.11; with CGTCCAAGATCAAAGGTCAGTGAAGAGATGACGG, 4.44.
To CGTCAAAGTTCAAGGTAACGTAACAGAAAGCAGC belongs 3.92; to TGAATAAGGTTAAAGATCAGGGAACGTGGCGTCG, 1.04.
With CGTCCAAGGTCAATGCTAGGTCAATGAAAGCATT the figure was 5.08; with TAGCCTAGGTCATTGGGCCACTATAGTACGCATC, 3.11.
In the case of GCACATAGGTAATACAAGGTGAAAGTCCGATTGT, the PBM binding z-score turned out to be 0.838.
To TCATATAGGTACAGGTGAAAGTCGAACGATATGA belongs 0.469.
Turning to CCTCGGAGGACAACAGGAGGCCAGAGCTGCCAGA, the PBM binding z-score worked out at 0.662.
With CCTGCTAGGTCAGGGTCAGCTAATCTACAGTATG, the PBM binding z-score amounted to 4.16.
To GCAGAGAGGTGAAACGCAGGTAACTCAGGGTGGC belongs 1.31; to CGAACTAGGTCAGTGACAGGACAGTGAATAGTAA, 2.76; to GCTTATGGGTCAAAGGTTATAGCATGAATAGAAT, 3.09.
With CCTTACGGGTCACTCCGGGTTATAGCATCGGAGT the figure was 2.96; with GGAACGAGGGCACGTTGATAGCAGAGTTTGATGG, 1.27.
With GGAACGAGGGCAAAGTTGATATCATCTGTCGACG the figure was 1.26; with ACTACTAGTTGAGACGAGGGCAACCGATAGGTTG, 1.18.
As for CGTCCAAGGGCAAAGGTCAGTGAAGAGATGACGG, the PBM binding z-score is 4.71.
To ATATGTAGGTTAGCTGGGTTCATTCAGACTAGGC belongs 1.47.
Consider CCGAGTAGGTTATGGGTCATTCAGGCAACGGTGA, for which the PBM binding z-score came out at 2.66.
With GCTGCTAGGTCAGGGTGGTCAGCTAACGGGTACG the figure was 3.07.
